INHIBITION data for 49 compounds are collected here from ChEMBL document CHEMBL4513216, “Probing the Open Global Health Chemical Diversity Library for Multistage-Active Starting Points for Next-Generation Antimalarials” (ACS Infect Dis, 2020).

About 2,700 (4%) of roughly 68,000 compounds showed an effect of 50% or more. Shown is part of a subset that was picked to be rich in strong results.

This experiment relates to Plasmodium berghei. The experiment in a line: Screen against P. berghei liver stage (PbLuc), transformed with Luciferase, at 2uM. Format: functional, HepG2. To be noted: tested at 2 uM.
As to `Cc1noc2nc(C3CCCN(Cc4ccncc4)C3)cc(C(F)F)c12` (centres undefined), the INHIBITION was found to be 63.66%.
On to `COCCN1CCC(CNC(=O)C2(c3ccc(F)cc3)CCC2)CC1`, for which the INHIBITION was 66.2%.
On to `Cc1nn(C)cc1CCC(=O)N1CCCC(n2cncn2)C1` (centres undefined), for which the INHIBITION is 26.71%.
To `CCCNC(=O)CN1CCOC(c2ccc(Br)cc2)C1` (centres undefined) belongs 15.82%; to `Cn1cc(-c2nnn3c2COC(CNCc2ccncc2)C3)cn1` (centres undefined), -42.69%; to `CCN(CCNC(=O)C1CCCN(C(C)=O)C1)c1ccccc1C` (centres undefined), 56.33%.
To `Cc1nnc(N2CCC(CS(N)(=O)=O)CC2)c(C#N)c1C` belongs 46.52%; to `Cc1ccc(CNC(=O)NC2CCCN(c3ncccn3)C2)n1C` (centres undefined), 30.83%.
In the case of `Cc1nc(CN2CCc3cc(C(=O)O)c(N(C)C)nc3CC2)cs1`, the INHIBITION is on record as 63.04%.
`CC(C)c1nnc2n1CCN(C(=O)CN(C)Cc1ccccc1)C2`: the INHIBITION was found to be -58.05%.
On to `CN(C(=O)c1cccnc1)C1CCCN(CCc2ccccc2)C1` (centres undefined), for which the INHIBITION was 52.08%.
As to `Cc1ccc([C@@H]2CN(S(=O)(=O)N(C)C)C[C@H]2N(C)C)cc1`, the INHIBITION was found to be 28.49%.
Regarding `CN1CCC2(CC1)CN(C(=O)c1ccncc1)Cc1ccccc12`, the INHIBITION is 56.25%.
On to `Cn1cc(CN(CC2(O)CNCCOC2)C2CCCCC2)cn1` (centres undefined), for which the INHIBITION came to 0.17%.
Take `CCC(CC)n1nc(C)cc1NC(=O)C1CCCO1` (centres undefined): the INHIBITION came to 53.61%.
To `CC(C)(C)CC(=O)Nc1ncn(CC(=O)NCc2ccccc2)n1` belongs -34.98%; to `O=C(NCC1CCN(c2ncccn2)CC1)c1cnccn1`, 26.66%.
`Cc1ccc(C(=O)N2CCCC(n3cncn3)C2)o1` (centres undefined): the INHIBITION is listed as 14.17%.
As for `CC1CCN(C(=O)C(C)n2cc(Br)cn2)CC1` (centres undefined), the INHIBITION is recorded as 20.8%.
In the case of `COc1ccc(CN2C[C@H]3CCC[C@@H](CN(C)C4CC4)[C@H]3C2)cn1`, the INHIBITION was 0.42%.
On to `O=C(NCc1cccnc1)C1CN(c2cnc3ccccc3n2)CCN1` (centres undefined), for which the INHIBITION stood at -6.53%.
Take `CC(C)C(=O)N(C)Cc1nc(N2CCCC2)ncc1-c1ccncc1`: the INHIBITION stood at -6.41%.
To `Nc1cc(CCC2CN(Cc3ccc4c(c3)OCCO4)CCO2)ccn1` (centres undefined) belongs 23.87%; to `COCC(=O)N1CCC2(COCc3cnc(-c4ccccc4)nc32)C1` (centres undefined), -22.64%.
As for `CCCN1CCCn2c(nc(CNC(=O)c3ccsc3)cc2=O)C1`, the INHIBITION is -2.19%.
For the compound `COCCS(=O)(=O)NC(C)c1cccc(C)c1C` (centres undefined), the INHIBITION is 16.38%.
For `CC(C)c1nc(C2CCCN2c2cnc3ccccc3n2)no1` (centres undefined), the INHIBITION stood at 1.41%.
Regarding `Cc1ccccc1-c1cc(C(=O)NCCN2CCCS2(=O)=O)[nH]n1`, the INHIBITION is 36.65%.
On to `CN(CCCNc1cc(N2CCCC2CO)ncn1)S(C)(=O)=O` (centres undefined), for which the INHIBITION stood at 22.75%.
Regarding `Cc1oncc1C(=O)NCc1cc(=O)n2c(n1)CN(C(C)C)CCC2`, the INHIBITION stood at 4.42%.
As to `Nc1cc2c(nn1)CCN(C(=O)CCCC1CCCCC1)C2`, the INHIBITION is given as -33.92%.
In the case of `COCCCNc1c(C#N)c2c(c3nncn13)CN(C)CC2` it was 52.23%; in that of `Cc1nc(CN(C)C(=O)c2ccc(Cn3cnnn3)cc2)cs1`, 21.57%.
On to `O=C(O)[C@H]1OCC(=O)N(Cc2cccc(F)c2)[C@@H]1c1ccc(Cl)cc1`, for which the INHIBITION was determined as -4.48%.
On to `CN(C)S(=O)(=O)N1CCCCCC1c1cc(-c2ccc(F)cc2)no1` (centres undefined), for which the INHIBITION is reported as 6.64%.
Take `CC(CNC(=O)c1ccncc1F)Oc1ccc(F)cc1` (centres undefined): the INHIBITION is 23.79%.
`CCc1noc(CNC2CCCN(Cc3noc(C4CC4)n3)C2)n1` (centres undefined): the INHIBITION turned out to be 30.29%.
In the case of `Cc1cc(C)cc(N2CCN(Cc3cccc(CCN)c3)CC2=O)c1` it was 10.92%; in that of `CN(Cc1ccc2nsnc2c1)CC1(O)CNCCOC1` (centres undefined), -1.57%; in that of `O=C(Nc1ncc[nH]1)c1cc(-c2cccnc2)n[nH]1`, -36.68%.
On to `Cn1cc(CN2CCOC[C@H]2c2nc(C(C)(C)C)co2)c2ccccc21`, for which the INHIBITION stood at 50.17%.
With `Cc1c(F)cccc1S(=O)(=O)NCC(C)(C)CC(C)O` (centres undefined), the INHIBITION is on record as 15.2%.
In the case of `CC(C)c1nc(CN2CCCC(Cn3cncn3)C2)cs1` (centres undefined), the INHIBITION is on record as 5.52%.
Turning to `CCC(C)n1cnc(S(=O)(=O)N(Cc2cccnc2)C(C)C)c1` (centres undefined), the INHIBITION is 59.03%.
As to `Cc1cccc(CN2C(=O)C[C@H]3[C@@H]2CCN3Cc2nccs2)n1`, the INHIBITION came to 31.5%.
In the case of `Cc1ccc(C(CNCc2ccncc2)N2CCOCC2)s1` (centres undefined), the INHIBITION was -27.89%.
Take `CC1CCN(C(=O)Cn2cc(I)cn2)CC1`: the INHIBITION was found to be 66.74%.
To `Cc1nc(CN2C[C@@H]3CN(C(=O)c4cccn4C)C[C@@H]3C2=O)cs1` belongs -32.67%.
For the compound `c1cn(Cc2nnc(C3CCN(C4CCOCC4)CC3)n2C2CC2)cn1`, the INHIBITION is 24.88%.
